# In PubChem BioAssay (NCI):
# The panel holds about 83,000 compounds, 20% with a hit somewhere; the sample as a whole holds those more often.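 For each line, cells grew in 96-well plates with the test compound present at a single concentration for 48 hours.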 Values without a mark were called inactive. The source made the active and inactive calls. How the source made its calls: active means growth percent below 10; inactive means the rest.
# Test system: HL-60(TB) leukemia
# Experiment: NCI-60 one-dose screen, 48 h (100 = growth as untreated, 0 = no growth, -100 = all killed)
# Details: 10 µM unless noted
row,Compound,growth
1,COc1ncc(-c2ccc3nc(N)n(-c4ccccc4C(F)(F)F)c(=O)c3c2)cc1S(=O)(=O)Nc1ccc(F)cc1F,19.9%
2,COc1ccc2c(c1)C(=Nc1cc(OC)c(OC)c(OC)c1)C(=O)N2,96.1%
3,COc1cccc(Nc2ncnc3cc(NC(=O)CCl)ccc23)c1,-49.7% (active)
4,Cn1cc(-c2nn3cc(-c4cccs4)nc3s2)c2cc(F)ccc21,3.45% (active)
5,CCOC(=O)c1csc(NC(=O)COc2ccc(/C=C3\Oc4ccccc4C3=O)cc2)n1,7.24% (active)
6,Clc1ccc(-c2nc(C(Cl)Cl)nc3cc(-c4ccccc4)nn23)cc1,5.27% (active)
7,Nc1c(C(=O)Nc2cccc(Br)c2)sc2nc3c(cc12)C(=O)CCC3,49.7%
8,COc1ccc(/C(C)=C(\c2ccc(Cl)cc2)c2ccc(OCCCN(C)C)cc2)cc1F,66.2%
9,CCOC(=O)/C=C1\S/C(=N\Nc2cc(=O)[nH]c3ccc(OC)cc23)N(c2ccccc2)C1=O,96.1%
10,COc1ccc(S(=O)(=O)n2c3ccccc3n3ncc(-c4nnc(C)o4)c23)cc1,12.2%
11,Cc1ccc2nc(SCn3nnc4ccccc4c3=O)[nH]c2c1,80.3%
12,CC(C)[C@@H]1CC[C@]2(CO2)[C@@H]2C(=O)OCC(C(=O)O)=C[C@H]21,-12.4% (active)
13,COC(=O)c1cc(-c2cc(OC)c(OC)c(OC)c2)[nH]c1N/N=C/c1c(Cl)cccc1Cl,134%
14,CC(C)(C)[Si](C)(C)OC1[C@@H](COC(=O)NC(=O)CCl)O[C@@H](n2cnc3c(N)ncnc32)[C@H]1O[Si](C)(C)C(C)(C)C (stereo not given in full),-48.3% (active)
15,CCOC(=O)CCCS(C)(=O)=O,117%
16,CCN1CCN(CCNc2nccc(-c3c(-c4ccc(F)c(O)c4)nc4occn34)n2)S1(=O)=O,1.1% (active)
17,N=c1c2c(-c3ccccc3)c(-c3ccccc3)n(Cc3ccccc3)c2ncn1CCCO,39%
18,N=C(N)c1ccc(-c2ccc(-c3ccc(-c4cccs4)s3)s2)cc1,100%
19,CC(C)CCOc1ccc(-c2n[nH]c(C(F)(F)F)c2-c2cncc(C#N)c2)c(O)c1,3.64% (active)
20,Cc1ccc(NC(=O)c2[nH]c(SCCN(C)C)nc2-c2ccc(F)cc2)cc1C#Cc1cnc2cccnn12,-54.9% (active)

row,Compound,growth
1,Clc1nc2ccc(Br)cc2cc1-c1nc2ccccc2[nH]1,87.6%
2,COC(=O)N[C@H]1CCc2cc(OC)c(OC)c(OC)c2-c2ccc(SC)c(=O)cc21,-45.4% (active)
3,Cc1c(CC(=S)N2CCOCC2)nnn1-c1cccc(C(F)(F)F)c1,100%
4,O=C1C=CC(=O)N1c1ccccc1,44.5%
5,COc1cc(C2CC(=O)Nc3c2c(C)nn3-c2nc3ccccc3[nH]2)cc(OC)c1OC (stereo not given),108%
6,C=CCCCCCCCCCOC(C)=O,120%
7,COc1ccc2c3c(c(OCCCN(C)C)nc2c1)-c1ccc(Cl)cc1C3=O,70.7%
8,CCN1CCN(C(=O)[C@]23CC[C@@H](C)[C@H](C)[C@@H]2C2=CC[C@@H]4[C@@]5(C)C/C(=C/c6ccncc6)C(=O)C(C)(C)[C@@H]5CC[C@@]4(C)[C@]2(C)CC3)CC1,-33.1% (active)
9,COc1cc2c(cc1OC)CC[N+](CCC[N+](C)(C)C)=C2,90.1%
10,O=C1CC[C@@H]2CCCC[C@@H]2C1,110%
11,O=C(N/N=C/c1ccc(O)cc1O)c1ccc(Nc2ccnc(C(F)(F)F)c2)cc1,44.1%
12,CCCCC1=C(P(=O)(O)O)N[C@H](C(=O)O)CS1,103%
13,NC(=O)c1ccc2nc3c(n2c1)C(=O)C(=O)c1ccccc1-3,-42.2% (active)
14,O=S(=O)(NCCO)c1ccc(OCCOc2ccc(S(=O)(=O)NCCO)cc2)cc1,68.4%
15,COc1ccc2c(c1)CC/C(=C\c1ccc(OCC(=O)Nc3nc4ccccc4s3)cc1)C2=O,87.6%
16,CC(/C=N/NC(=O)c1cc(-c2ccco2)[nH]n1)=C\c1ccccc1,99%
17,COC1OC(COS(=O)OC)C(O)C(O)C1OS(=O)OC (stereo not given),82.6%
18,CN(Cc1ccccc1)c1nc(Cl)c(C2CC(c3ccccc3)=NN2c2ccccc2)s1 (stereo not given),100%
19,O=C(c1ccc(Cl)cc1)c1no[n+]([O-])c1C(=O)c1ccc(Cl)cc1,-27.9% (active)
20,COc1ccc(CCCc2c3[n+](cc4c(OC)c(OC)ccc24)CCc2cc4c(cc2-3)OCO4)cc1,36.6%
